Results filed as inconclusive are left out. Activity calls are given as the source filed them. Calls come from the whole dose curve.
Biological target: Tyrosine-protein kinase ABL1 (Homo sapiens) (UniProt P00519)
Assay: ABL1 kinase (ABL1-N-HiBiT) enzymatic inhibition screen - Functional assay
Details: luminescence; series mostly up to 57.5 µM
Text: National Center for Advancing Translational Sciences (NCATS),
National Institute of Health (NIH), Maryland
Discovery and optimization of novel protein-binding ligands underlies many of the methods and applications of biology, drug discovery, clinical diagnostics, and environmental toxicology. Assays for detecting the interaction of, for example, a molecule with a macromolecular target also referred to here as the target of interest (TOI) is dependent on a compatible output technology. Depending on the nature and knowledge surrounding the TOI, whether a receptor, enzyme, regulatory subunit or scaffold, or a sequence-defined nucleic acid folded into a complex tertiary structure, assay strategies can vary widely.
Here we exploit ligand-biased changes in the structural dynamics of the target protein to control reporter alpha complementation allowing a non-competitive, non-functional, non-separation measure of ligand-target interaction.
Using a chemical library of >1,200 compounds enriched for scaffolds known to be associated with the inhibition of firefly luciferase (FLuc) activity (PubChem AIDs 2309) we first illustrate and compare the Structural Dynamics Response (SDR) assay vs. the standard functional FLuc enzyme assay (2). Secondly, we show the specificity and sensitivity of the SDR for the Abelson tyrosine kinase (ABL1) compared to the serine/threonine protein kinase A, using an enriched chemical library of 128 compounds selected, in part, for activity annotated with ABL1 kinase activity using the Pharos database (3).
(1) A. S. Dixon et al., NanoLuc Complementation Reporter Optimized for Accurate Measurement of Protein Interactions in Cells.
Chemistry & Biology, 19, 1060 - 1072 (2012).
(3) K. J. Kelleher et al., Pharos 2023: an integrated resource for the understudied human proteome. Nucleic Acids Res 51, D1405-D1416 (2023).
PROTOCOL TABLE (as described by Inglese J, Shamu CE and Guy RK. 2007)
SEQUENCE No. (e.g., 1, 2, 3, etc.); […] (e.g., C. elegans, Compounds, Incubation, Read, etc.); VALUE and DESCRIPTION.
1. Reagent. Dispense 4 uL ABL1-N-HiBiT enzyme per well at a final enzyme concentration of 10 nM in buffer with 87.5 uM ATP (functional assay) into columns 2-48 of four replicate Greiner 1536-well white, solid bottom high base, medium plates per assay. Dispense respective buffer without enzyme at 4 uL/well in column 1 of assay plates using BioRaptr 2.
2. Compounds. Library compounds added at 23 nL/well by pin transfer. DMSO neutral control and imatinib positive control added at 25 nL/well, transfer by Mosquito dispenser.
3. Incubation. Incubate enzyme and compounds at room temperature for 30 min, protected from light.
4. Reagent. (Functional assay) Transfer 25 nL of abltide peptide substrate to each well of four replicate kinase assay plates with Mosquito dispenser.
5. Incubation. (Functional assay) Kinase enzyme incubated with peptide substrate for 3 h at room temperature, protected from light.
6. Reagent. (Functional assay) Add 4 uL/well of Kinase-Glo Plus reagent (Promega) to kinase activity assay plates, in the presence of ATP.
7. Detector. (Functional assay) Luminescence measured using CCD-based camera (ViewLux) with settings as follows: Exposure, 1 sec; Gain, High; Speed, Slow; Binning, 2X.
Inglese J, Shamu CE and Guy RK, Reporting data from high throughput screening of small molecule libraries, Nature Chemical Biology, 2007, 3(8): 438-441. doi.org/10.1038/nchembio0807-438.

Chain of Tyrosine-protein kinase ABL1 (Homo sapiens) (P00519 whole entry, looked up): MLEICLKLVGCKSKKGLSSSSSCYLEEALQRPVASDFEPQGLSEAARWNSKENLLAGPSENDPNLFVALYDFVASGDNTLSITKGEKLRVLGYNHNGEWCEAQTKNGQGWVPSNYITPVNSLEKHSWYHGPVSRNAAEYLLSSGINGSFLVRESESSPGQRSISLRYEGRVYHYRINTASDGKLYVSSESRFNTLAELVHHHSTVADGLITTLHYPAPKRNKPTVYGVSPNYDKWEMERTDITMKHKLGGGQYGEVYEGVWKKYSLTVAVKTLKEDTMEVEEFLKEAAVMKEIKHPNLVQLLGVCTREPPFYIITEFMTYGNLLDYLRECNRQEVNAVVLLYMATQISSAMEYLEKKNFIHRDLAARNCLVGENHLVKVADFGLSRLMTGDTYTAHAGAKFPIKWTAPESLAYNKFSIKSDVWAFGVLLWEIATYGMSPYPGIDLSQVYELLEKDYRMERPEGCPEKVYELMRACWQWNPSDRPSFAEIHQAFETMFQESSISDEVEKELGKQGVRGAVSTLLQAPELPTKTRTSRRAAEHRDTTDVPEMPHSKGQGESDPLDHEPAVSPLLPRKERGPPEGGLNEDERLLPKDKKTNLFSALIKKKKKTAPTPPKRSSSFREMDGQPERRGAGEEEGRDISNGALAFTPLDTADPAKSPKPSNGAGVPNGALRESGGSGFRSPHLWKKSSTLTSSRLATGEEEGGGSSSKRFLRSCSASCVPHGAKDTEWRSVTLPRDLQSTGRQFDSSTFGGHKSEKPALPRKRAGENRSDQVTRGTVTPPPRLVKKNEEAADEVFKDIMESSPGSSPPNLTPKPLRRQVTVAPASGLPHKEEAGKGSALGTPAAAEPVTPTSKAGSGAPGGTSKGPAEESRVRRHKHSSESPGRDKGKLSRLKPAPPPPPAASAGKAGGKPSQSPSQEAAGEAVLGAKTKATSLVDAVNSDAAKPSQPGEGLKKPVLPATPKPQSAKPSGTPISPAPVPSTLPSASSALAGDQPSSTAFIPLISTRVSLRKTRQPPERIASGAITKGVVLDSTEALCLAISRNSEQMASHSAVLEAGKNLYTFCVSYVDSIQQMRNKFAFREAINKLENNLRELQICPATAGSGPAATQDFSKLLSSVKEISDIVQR

SMILES | outcome
CCNC(=O)C[C@@H]1N=C(c2ccc(Cl)cc2)c2cc(OC)ccc2-n2c(C)nnc21 | inactive
O=C(NCCCNc1nc(Nc2ccc(N3CCOCC3)cc2)ncc1C1CC1)C1CCC1 | inactive
Cc1[nH]nc2ccc(-c3cncc(OC[C@@H](N)Cc4c[nH]c5ccccc45)c3)cc12 | inactive
N#Cc1cn([C@@H]2O[C@H](CO)[C@H](O)[C@@H]2O)c2ncnc(N)c12 | inactive
O=[N+]([O-])O[C@H]1CO[C@H]2[C@@H]1OC[C@H]2O[N+](=O)[O-] | inactive
C/C(O)=C(\C#N)C(=O)Nc1cc(Br)ccc1Br | inactive
